Results filed as inconclusive are left out. Activity calls are given as the source filed them. Unless noted, calls come from the whole dose curve; as a rule, active = well fitted curve in the direction sought with a large enough effect; inconclusive = small, poorly fitted or top-dose-only effect, or another doubt; inactive = no such curve, though single readings can be large; an effect the other way counts as inactive or inconclusive.

In experiment [1] the target is Ferritin light chain (Equus caballus) (UniProt P02791). Kind of experiment: qHTS Validation Assay for Identification of Novel General Anesthetics (AID 2323). Note: series mostly up to about 77 µM. The method in brief: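 Normalized fluorescence response, scaled between free 1-AMA and 1-AMA/apoferritin complex, fitted to a four-parameter Hill equation for concentration-effect values. Binding mix: 10 uM horse-spleen apoferritin, 50% saturated 1-AMA in PBS; read 380/535 nm after 10 min.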
In general terms: Quantitative high-throughput screening tests each substance at several concentrations.

In experiment [2] the target is ATP-dependent DNA helicase Q1 (Homo sapiens) (UniProt P46063). In words: qHTS Validation Assay for Inhibitors of RecQ-Like Dna Helicase 1 (RECQ1) (AID 2353). The gist of the method: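 50 nM RECQ1T1 preincubated 15 min with compound in Tris pH 8.0 buffer with MgCl2, DTT, Tween-20 and 2.5 ug/ml poly(dI-dC); started with 200 nM TAMRA/BHQ-2 forked duplex and 2 mM ATP. Unwinding read as fluorescence (525/598 nm), two reads 2 h apart.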

Experiment [3] is described as follows: Cytometric Cell-Based qHTS for Inhibitors of the mTORC1 Signaling Pathway in MEF (Tsc2-/-, p53-/-) Cells (AID 2660).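 Note: Tsc2 and p53 null MEFs carrying empty vector with compound for 24 h; percent of cells above a phospho-rpS6 to PI ratio cutoff in each well; series mostly up to about 38 µM.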 The gist of the method: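 Cells are plated, treated with compound for 24 hrs at 37 degree Celsius, then fixed, blocked and immunostained for phospho-rpS6 Ser235/236. Propidium iodide counterstain follows. Per-well % positive cells is derived from the PI-normalized phospho-S6 signal.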

Experiment [4] is described as follows: High Content Imaging Cell-Based qHTS for Inhibitors of the mTORC1 Signaling Pathway in MEF Cells (AID 2667).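 Note: Tsc2-/- p53-/- MEFs stably re-expressing wild-type Tsc2 exposed 24 h; series mostly up to about 38 µM.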 The method in brief: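 Immunofluorescence for rpS6 phosphorylation in MEFs of Tsc2-/-, p53-/- background rescued with WT Tsc2. Compound exposure lasted 24 hrs. Inhibition was scored against rapamycin-treated control wells.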
The nature of experiment [5]: Validation screen for inhibitors of Lassa infection (AID 463096; calls by dose curve).
Experiment [6] can be described thus: Validation screen for small molecules that induce DNA re-replication in MCF 10A normal breast cells (AID 463097). Note: nearly all actives have a fitted effect of over 60% in size. Note: potency is the fitted concentration of half-maximal effect. The gist of the method: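 Following 48 hr compound incubation (37 C, 5% CO2), MCF 10A cells receive Hoechst for 40 min at 37 C. Nuclei are then scanned (excitation 405 nm, emission 500-530 nm) for total fluorescence intensity.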
Experiment [7] addresses Ubiquitin carboxyl-terminal hydrolase 2 (Homo sapiens) (UniProt O75604). In words: qHTS Validation Assay for Inhibitors of Ubiquitin-specific Protease USP2a Using CHOP2 as the Reporter (AID 463106). The gist of the method: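 10nM USP2 core + cpd, 30min RT; add 25nM Ub-CHOP2/25nM substrate; 60min RT; FI 485/531nm. Buffer Tris pH 8.0, CaCl2, BME, CHAPS. Norm. to NEM = 100% inhibition; time-zero read flags fluorescent artifacts.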

Experiment [8] has as its target DNA polymerase III PolC-type (Bacillus subtilis (strain 168)) (UniProt P13267). Kind of experiment: qHTS Validation Assay for the Inhibitors of DNA Replication in Gram-Positive Bacteria (AID 485295).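 Note: reconstituted holoenzyme with PolC plus beta clamp SSB and primase; PicoGreen fluorescence of double-stranded DNA made on primed circular M13 template; series mostly up to about 57 µM.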 The gist of the method:
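Inhibition of DNA synthesis by the reconstituted PolC holoenzyme, monitored through PicoGreen staining of dsDNA formed from ssM13Gori, dNTPs and NTPs, with compound preincubation and room-temperature reaction.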

Experiment [9] concerns the target Tumor susceptibility gene 101 protein (Homo sapiens) (UniProt Q99816). In words: qHTS Validation Assay for Iinhibitors of HIV-1 Budding by Blocking the Interaction of PTAP/TSG101 (AID 485342; calls by dose curve). The method in brief:
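Compound wells held the Tsg101 binding domain (10 uM) and a FITC-conjugated PTAP peptide (50 nM) in buffer at pH 7.5 containing 0.15 M NaCl and 0.01% Tween 20; polarization was recorded after 20 min, r.t.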

Experiment [10] deals with RecQ-like DNA helicase BLM (Homo sapiens) (UniProt P54132). In words: qHTS Validation Assay for Inhibitors of Bloom's syndrome helicase (BLM) (AID 2364). The gist of the method: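 Forked 20-bp duplex substrate (200 nM, TAMRA/BHQ-2) plus 2 mM ATP added after 15 min compound preincubation with 50 nM enzyme, pH 8.0, poly(dI-dC) 2.5 ug/ml. Strand separation followed by fluorescence (525/598 nm) over 2 h, normalized to enzyme-free and DMSO controls.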
Sequence of RecQ-like DNA helicase BLM (Homo sapiens) (P54132 whole entry, looked up): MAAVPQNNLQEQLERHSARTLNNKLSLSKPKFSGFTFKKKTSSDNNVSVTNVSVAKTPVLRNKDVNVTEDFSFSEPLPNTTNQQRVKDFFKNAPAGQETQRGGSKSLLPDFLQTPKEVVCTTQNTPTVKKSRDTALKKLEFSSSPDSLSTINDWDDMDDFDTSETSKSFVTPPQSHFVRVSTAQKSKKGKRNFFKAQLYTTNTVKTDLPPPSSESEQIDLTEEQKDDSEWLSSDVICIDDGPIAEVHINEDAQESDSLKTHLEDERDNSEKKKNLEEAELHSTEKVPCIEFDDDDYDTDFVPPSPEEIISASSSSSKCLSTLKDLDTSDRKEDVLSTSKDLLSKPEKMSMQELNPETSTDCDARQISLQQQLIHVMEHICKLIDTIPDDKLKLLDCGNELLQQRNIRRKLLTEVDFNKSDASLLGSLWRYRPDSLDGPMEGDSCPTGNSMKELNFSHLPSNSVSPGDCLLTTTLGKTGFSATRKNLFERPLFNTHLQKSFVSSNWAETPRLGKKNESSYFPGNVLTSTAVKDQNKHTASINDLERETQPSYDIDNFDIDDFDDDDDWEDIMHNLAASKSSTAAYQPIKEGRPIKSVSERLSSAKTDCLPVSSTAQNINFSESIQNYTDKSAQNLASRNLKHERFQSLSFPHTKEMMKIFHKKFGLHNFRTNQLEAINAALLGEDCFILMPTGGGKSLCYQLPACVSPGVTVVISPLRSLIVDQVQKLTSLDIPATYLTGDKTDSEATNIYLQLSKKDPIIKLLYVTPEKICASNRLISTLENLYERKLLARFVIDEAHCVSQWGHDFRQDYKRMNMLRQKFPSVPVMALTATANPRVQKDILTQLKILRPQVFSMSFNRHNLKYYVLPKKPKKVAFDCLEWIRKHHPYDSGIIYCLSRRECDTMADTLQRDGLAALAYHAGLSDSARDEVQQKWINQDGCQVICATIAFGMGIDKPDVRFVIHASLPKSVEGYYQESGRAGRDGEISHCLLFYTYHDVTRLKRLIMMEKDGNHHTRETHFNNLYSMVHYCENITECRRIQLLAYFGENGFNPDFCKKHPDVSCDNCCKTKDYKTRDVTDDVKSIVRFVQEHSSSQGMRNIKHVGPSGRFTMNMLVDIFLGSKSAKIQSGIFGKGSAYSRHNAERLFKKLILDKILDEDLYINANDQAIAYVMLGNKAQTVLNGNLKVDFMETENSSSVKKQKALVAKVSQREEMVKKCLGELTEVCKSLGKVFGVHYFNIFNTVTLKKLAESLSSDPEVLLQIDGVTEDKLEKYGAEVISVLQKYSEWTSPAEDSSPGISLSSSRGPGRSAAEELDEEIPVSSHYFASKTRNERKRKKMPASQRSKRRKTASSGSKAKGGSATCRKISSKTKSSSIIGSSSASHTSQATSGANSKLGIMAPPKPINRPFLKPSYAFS

Sequence of ATP-dependent DNA helicase Q1 (Homo sapiens) (P46063 whole entry, looked up): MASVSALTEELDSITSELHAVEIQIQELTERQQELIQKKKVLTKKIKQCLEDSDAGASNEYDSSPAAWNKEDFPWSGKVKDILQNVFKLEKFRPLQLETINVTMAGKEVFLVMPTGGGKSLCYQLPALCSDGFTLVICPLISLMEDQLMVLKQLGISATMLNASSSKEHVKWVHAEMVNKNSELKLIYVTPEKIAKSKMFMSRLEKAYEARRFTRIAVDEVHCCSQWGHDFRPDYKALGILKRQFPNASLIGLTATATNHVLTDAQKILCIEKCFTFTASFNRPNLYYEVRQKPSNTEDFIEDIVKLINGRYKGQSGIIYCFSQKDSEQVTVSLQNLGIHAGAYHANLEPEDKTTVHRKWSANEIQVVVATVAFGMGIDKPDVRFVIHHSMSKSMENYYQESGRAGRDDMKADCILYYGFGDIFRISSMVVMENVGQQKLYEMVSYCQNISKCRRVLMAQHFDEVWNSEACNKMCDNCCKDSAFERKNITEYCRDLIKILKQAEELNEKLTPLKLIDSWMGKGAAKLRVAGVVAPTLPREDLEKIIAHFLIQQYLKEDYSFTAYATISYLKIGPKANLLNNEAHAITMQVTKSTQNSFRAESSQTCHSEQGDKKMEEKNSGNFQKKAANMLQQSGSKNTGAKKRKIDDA
Sequence of DNA polymerase III PolC-type (Bacillus subtilis (strain 168)) (P13267 whole entry, looked up): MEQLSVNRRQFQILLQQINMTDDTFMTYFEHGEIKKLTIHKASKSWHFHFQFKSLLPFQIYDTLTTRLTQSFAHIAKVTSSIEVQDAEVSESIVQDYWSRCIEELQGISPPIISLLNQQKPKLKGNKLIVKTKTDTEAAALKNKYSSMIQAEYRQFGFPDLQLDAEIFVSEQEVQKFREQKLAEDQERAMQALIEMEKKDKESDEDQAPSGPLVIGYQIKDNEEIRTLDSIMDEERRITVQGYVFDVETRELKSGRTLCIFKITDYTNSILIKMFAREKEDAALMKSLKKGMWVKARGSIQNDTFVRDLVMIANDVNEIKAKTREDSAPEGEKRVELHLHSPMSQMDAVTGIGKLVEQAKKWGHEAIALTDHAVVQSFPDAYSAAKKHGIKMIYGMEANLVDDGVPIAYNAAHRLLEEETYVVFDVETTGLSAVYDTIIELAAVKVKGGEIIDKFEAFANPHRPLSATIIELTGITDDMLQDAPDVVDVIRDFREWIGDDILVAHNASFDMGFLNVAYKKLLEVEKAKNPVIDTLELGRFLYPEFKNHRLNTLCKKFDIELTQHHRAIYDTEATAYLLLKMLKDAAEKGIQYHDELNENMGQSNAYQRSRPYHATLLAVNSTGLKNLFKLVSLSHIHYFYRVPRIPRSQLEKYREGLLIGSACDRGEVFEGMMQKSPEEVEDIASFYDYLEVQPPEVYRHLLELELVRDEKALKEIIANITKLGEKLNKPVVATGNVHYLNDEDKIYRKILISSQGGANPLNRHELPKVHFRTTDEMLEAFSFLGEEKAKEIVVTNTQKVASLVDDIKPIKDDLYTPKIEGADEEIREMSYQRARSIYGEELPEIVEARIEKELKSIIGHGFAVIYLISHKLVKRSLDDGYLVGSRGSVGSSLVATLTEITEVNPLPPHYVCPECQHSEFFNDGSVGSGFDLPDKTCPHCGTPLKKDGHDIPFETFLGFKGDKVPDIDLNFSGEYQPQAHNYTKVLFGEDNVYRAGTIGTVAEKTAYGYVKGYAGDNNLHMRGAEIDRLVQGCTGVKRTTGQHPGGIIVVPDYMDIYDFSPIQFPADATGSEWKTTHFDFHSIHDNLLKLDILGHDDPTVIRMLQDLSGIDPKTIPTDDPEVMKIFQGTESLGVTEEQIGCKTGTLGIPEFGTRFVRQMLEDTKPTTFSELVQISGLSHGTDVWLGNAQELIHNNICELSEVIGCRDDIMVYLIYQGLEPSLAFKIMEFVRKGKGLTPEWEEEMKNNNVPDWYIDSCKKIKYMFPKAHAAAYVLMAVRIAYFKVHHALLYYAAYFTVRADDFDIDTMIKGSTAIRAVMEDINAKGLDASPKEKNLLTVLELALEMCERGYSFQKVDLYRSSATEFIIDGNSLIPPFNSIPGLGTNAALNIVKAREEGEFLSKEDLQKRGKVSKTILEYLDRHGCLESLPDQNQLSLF
Sequence of Ferritin light chain (Equus caballus) (P02791 2-175 limits assumed): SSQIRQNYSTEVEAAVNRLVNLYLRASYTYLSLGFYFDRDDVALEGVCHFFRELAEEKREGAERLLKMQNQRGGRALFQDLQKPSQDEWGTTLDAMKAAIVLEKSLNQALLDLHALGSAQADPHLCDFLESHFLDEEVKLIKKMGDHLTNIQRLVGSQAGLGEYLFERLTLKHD
Sequence of Tumor susceptibility gene 101 protein (Homo sapiens) (Q99816 whole entry, looked up, the tested form may be a part): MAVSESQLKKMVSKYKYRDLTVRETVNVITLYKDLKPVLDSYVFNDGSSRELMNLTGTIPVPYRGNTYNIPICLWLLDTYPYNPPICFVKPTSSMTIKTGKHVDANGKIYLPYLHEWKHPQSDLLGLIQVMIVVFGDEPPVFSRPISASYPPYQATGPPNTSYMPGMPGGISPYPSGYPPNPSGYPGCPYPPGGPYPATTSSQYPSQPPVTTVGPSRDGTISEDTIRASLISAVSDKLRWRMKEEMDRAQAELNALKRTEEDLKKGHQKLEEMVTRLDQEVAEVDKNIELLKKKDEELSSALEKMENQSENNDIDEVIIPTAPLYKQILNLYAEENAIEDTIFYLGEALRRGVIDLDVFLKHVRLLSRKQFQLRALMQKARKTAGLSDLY
Sequence of Ubiquitin carboxyl-terminal hydrolase 2 (Homo sapiens) (O75604 whole entry, looked up): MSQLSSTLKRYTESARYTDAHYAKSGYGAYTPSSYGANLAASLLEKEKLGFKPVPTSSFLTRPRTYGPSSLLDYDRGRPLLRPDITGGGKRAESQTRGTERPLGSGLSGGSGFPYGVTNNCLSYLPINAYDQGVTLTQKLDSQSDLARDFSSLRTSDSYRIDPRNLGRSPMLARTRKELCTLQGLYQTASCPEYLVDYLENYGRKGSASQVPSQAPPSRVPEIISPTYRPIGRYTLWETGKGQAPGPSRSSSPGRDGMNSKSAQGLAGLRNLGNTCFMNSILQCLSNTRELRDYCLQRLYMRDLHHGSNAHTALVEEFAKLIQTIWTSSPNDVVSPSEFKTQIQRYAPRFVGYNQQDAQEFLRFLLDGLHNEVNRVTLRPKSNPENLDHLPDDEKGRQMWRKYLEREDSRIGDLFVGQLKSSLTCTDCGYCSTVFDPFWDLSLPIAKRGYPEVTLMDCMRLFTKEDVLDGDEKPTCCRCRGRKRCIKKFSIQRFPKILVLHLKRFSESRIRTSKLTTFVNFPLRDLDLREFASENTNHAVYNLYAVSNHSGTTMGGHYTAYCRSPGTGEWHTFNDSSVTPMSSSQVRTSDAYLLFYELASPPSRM

On to `CNCC(O)c1ccc(O)cc1` (configuration not stated), for which the outcome in experiment [1], in experiment [2], in experiment [3] and in experiment [9] was inactive. Further, the Potency result in experiment [4], in experiment [5], in experiment [6], in [7] and in experiment [8] was “inactive” in each case.

On to `CC(=O)[C@H]1CC[C@H]2[C@@H]3CC[C@H]4C[C@H](O)CC[C@]4(C)[C@H]3C(=O)C[C@]12C`, for which the outcome in [1], in experiment [2], in [3] and in experiment [9] was inactive. In addition, the Potency entry in experiment [10], in experiment [4], in [5], in [6], in [7] and in experiment [8] was “inactive” in each case.

Turning to `c1ccc(C2CC2)c(OCC2=NCCN2)c1`, the compound was classed as inactive in experiment [1], in experiment [2], in experiment [3] and in experiment [9]. Moreover, the Potency result in experiment [10], in experiment [4], in experiment [5], in experiment [6], in experiment [7] and in experiment [8] was “inactive” in each case.

For the compound `CCCN1CCC[C@@H]2Cc3nc(N)ncc3C[C@H]21`, the compound was called inactive in experiment [1], in [2], in experiment [3] and in [9]. Moreover, the Potency result in experiment [10], in [4], in experiment [5], in experiment [6], in experiment [7] and in [8] was “inactive” throughout.

On to `Nc1ccncc1`, for which the call in experiment [1], in experiment [2], in experiment [3] and in [9] was inactive. Moreover, the Potency result in [10], in experiment [4], in experiment [5], in [6], in experiment [7] and in experiment [8] was “inactive” throughout.

`NCC1(CC(=O)O)CCCCC1`: the outcome in experiment [1], in [2], in experiment [3] and in [9] was inactive. Further, the Potency entry in experiment [4], in experiment [5], in [6] and in experiment [8] was “inactive” throughout.

As to `Fc1ccc(C(OCCN2CCN(CCCc3ccccc3)CC2)c2ccc(F)cc2)cc1`, the outcome in [2] and in experiment [9] was inactive. Also, the Potency in experiment [6] is 12.6 µM (active). Also, the Potency result in [7] and in [8] was “inactive” throughout.

On to `CCC1(C2=NCCN2)Cc2ccccc2O1` (configuration not stated), for which the compound was called inactive in [1], in [2], in experiment [3] and in experiment [9]. Further, the Potency entry in experiment [10], in experiment [4], in experiment [5], in experiment [6], in experiment [7] and in experiment [8] was “inactive” each time.

For the compound `COc1ccccc1N1CCNCC1`, the compound was classed as inactive in experiment [1], in experiment [2], in experiment [3] and in [9]. For the same compound, the Potency entry in experiment [10], in [4], in experiment [5], in experiment [6], in experiment [7] and in experiment [8] was “inactive” in each case.

These data come from PubChem BioAssay (NCATS).
